In the library only some 1.2% were active in any assay of this set; here they are far more common.
Apoferritin bind – qHTS Assay for Identification of Novel General Anesthetics | Ferritin light chain (Equus caballus), P02791 | apoferritin/1-aminoanthracene competitive binding, fluorescence | Potency, µM (series often up to 77.5 µM), usual class: inhibitors | hit rate 0.074% among 350,000 | AID 485281, 2010; further: nearly all actives have a fitted effect of over 20% in size
Target sequence (P02791 2-175 limits assumed): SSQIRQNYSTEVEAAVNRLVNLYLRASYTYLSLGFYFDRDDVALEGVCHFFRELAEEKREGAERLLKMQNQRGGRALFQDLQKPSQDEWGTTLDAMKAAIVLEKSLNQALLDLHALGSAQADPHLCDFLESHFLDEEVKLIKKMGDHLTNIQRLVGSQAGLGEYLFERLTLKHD
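Probe: 1-aminoanthracene (50% saturated, PBS). Protein: horse-spleen apoferritin, 10 uM. Incubation: 10 min, room temperature. Detection: 380 nm excitation, 535 nm emission. Analysis: normalized response, four-parameter Hill.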
GoLoco inh red – qHTS Assay for Inhibitors of RGS12 GoLoco Motif Activity (Red Fluorophore) | Guanine nucleotide-binding protein G(i) subunit alpha-1 (Homo sapiens), P63096 | Gai1:RGS12 GoLoco peptide FP, rhodamine, 10 min | Potency, µM (titrated, usually from 61.6 µM), actives largely listed as inhibitors | hit rate 0.44% among 230,000; active means well fitted inhibition curve with a large enough effect, not every such curve was filed as active; inactive means no such curve, though single readings can be large or run the other way; further: nearly all actives have a fitted effect of over 30% in size
ERG-DNA inh – qHTS for Small Molecule Inhibitors of the ERG Ets/DNA interaction. Potency, µM (top dose mostly 76.9 µM), actives largely listed as inhibitors. fluorescence polarization, His-ERG Ets domain / labelled DNA. AID 624246, 2012. hit rate 0.028% among 370,000; active means well fitted inhibition curve with a large enough effect in the polarisation, with a control signal flat; inconclusive means small, poorly fitted or top-dose-only effect, or effect the other way, or a change in a side signal; inactive means no such curve, though single readings can be large or run the other way; the % refers to the polarisation;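 further: polarization taken with two DNA probes labelled with fluorescein and Texas red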
Target sequence (P11308 whole entry, looked up, the tested form may be a part): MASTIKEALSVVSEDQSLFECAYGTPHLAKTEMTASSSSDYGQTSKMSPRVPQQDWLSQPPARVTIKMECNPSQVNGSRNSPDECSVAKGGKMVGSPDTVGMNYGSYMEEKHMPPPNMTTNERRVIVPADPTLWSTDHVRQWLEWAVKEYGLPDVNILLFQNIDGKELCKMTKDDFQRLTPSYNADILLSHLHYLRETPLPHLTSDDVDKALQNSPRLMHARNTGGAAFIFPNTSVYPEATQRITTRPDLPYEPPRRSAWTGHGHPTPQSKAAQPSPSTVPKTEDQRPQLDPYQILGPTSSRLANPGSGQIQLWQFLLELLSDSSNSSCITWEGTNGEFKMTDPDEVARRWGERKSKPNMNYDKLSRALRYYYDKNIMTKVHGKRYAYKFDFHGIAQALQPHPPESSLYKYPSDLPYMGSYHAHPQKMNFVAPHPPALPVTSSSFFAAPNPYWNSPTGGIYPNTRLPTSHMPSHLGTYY
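His-tagged ERG Ets domain (1 uM in the protein solution; 300mM KCl, 50mM Tris-HCl, 1mM EDTA, 1mM DTT, pH 7.5) received compound, then a probe mix of 5 nM fluorescein-DNA and 100nM Texas-615-DNA. Fluorescence polarization was read for both dyes.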
BRCA1 expr up – qHTS Assay to Identify Small Molecule Activators of BRCA1 Expression. MCF7-BRCA1-FFLuc reporter, luminescence, 48 h; response scale: scaled: vehicle 0%, 10 µM genistein 100%. Potency, µM (top dose mostly 46.1 µM), actives largely listed as activators. hit rate 1.1% among 380,000. AID 624202, 2012; further: nearly all actives have a fitted effect of over 80% in size
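MCF7 cells carrying a BRCA1-firefly luciferase reporter (2000 cells/well, phenol-red free MEM) were attached for 2 h at 37 °C, then given compounds for 48 h. Luminescence was read 15 min after luciferase reagent; activity normalized to genistein (10 microM) and DMSO.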
Numbers stand for hits; - = inactive; ? = inconclusive; . = no result shown; ! = a repeat was not active; [ ] = another dose, or the depositor's remark. Unless noted, the call rests on the fitted dose curve; in most records, active means well fitted curve in the direction sought with a large enough effect; inconclusive means small, poorly fitted or top-dose-only effect, or another doubt; inactive means no such curve, though single readings can be large; an effect the other way counts as inactive or inconclusive.

SMILES	Apoferritin bind	GoLoco inh red	ERG-DNA inh	BRCA1 expr up
O=C(NNC(=O)c1cccc2ccccc12)c1cccc(Cl)c1	.	.	-	-
NCCc1nnc(SCc2c(F)cccc2Cl)o1	?	-	-	-
CC(C)C(=O)Nc1cccc(-c2cnc3ccccc3n2)c1	-	-	-	11µM
COc1cccc(NC(=O)c2ccccc2OCC(=O)Nc2ccc(Br)cc2)c1	.	.	.	-
CC(C)CN(C)C(=O)CCc1nnc(Cc2cccc(C(F)(F)F)c2)o1	-	-	-	10µM
N/C(=N\OC(=O)c1ccc2c(c1)OCO2)c1ccncc1	-	-	-	4.5µM
COc1ccc(OC)c(C(Cc2ccnc3ccccc23)Cc2ccnc3ccccc23)c1	.	.	.	-
N#CC(=C(/N)Sc1ccccc1N)/C(C#N)=C(\N)Sc1ccccc1N	?	-	.	.
O=C(c1cccs1)N1CCCc2cc(NS(=O)(=O)c3ccc(F)cc3)ccc21	-	.	-	.
COCC(=O)Nc1nc2ccc(C)cc2s1	-	-	-	-
CCN(CC)c1ccc(NC(=O)/C=C\c2ccccc2Cl)cc1	?	-	.	3.16µM
COc1ccc2cc(-c3ccon3)ccc2c1	-	.	-	10µM
C[n+]1cccc(C(=O)NCC2CCCO2)c1 (stereo not given)	-	1.78µM	-	-
COc1ccc(/[N+]([O-])=C/c2ccco2)cc1	.	.	-	8.91µM
Cc1ccc(NC(=O)C(=O)NCC2CCCO2)cc1 (stereo not given)	-	-	-	10µM
O=C(/C=C/c1ccccc1Cl)NCCc1ccccc1	?	-	-	11.2µM
CC(C)C(N)C(=O)O (stereo not given)	-	-	.	.
CCN1C(=O)[C@@H]2[C@H]3C(=CC[C@H]2C1=O)C(=O)[C@H]1OC1[C@H]3O (stereo not given in full)	-[15.3 µM]	.	.	.
CCCc1cc(C(=O)Nc2cccc(Cl)c2)no1	-	-	-	?
COC(=O)c1ccc2nc(NC(=O)COC(=O)CSc3nc(C)cc(C)n3)sc2c1	-	-	-	-
COc1cccc(C(=O)c2cc3cc(Cl)ccc3[nH]2)c1	-	.	-	-
CCOC(=O)C1(Cc2ccccc2Cl)CCN(C(=O)CN2CCOC2=O)CC1	-	-	-	13µM
O=C(COC(=O)CC12CC3CC(CC(C3)C1)C2)Nc1ncc(Cl)cc1Cl	20µM	-	-	-
Cc1ccc(/C(N)=N/OC(=O)Cc2cccs2)cc1	-	-	-	11.2µM
O=C(NCCc1cccs1)c1cccs1	-	-	-	6.31µM
SMILES	Apoferritin bind	GoLoco inh red	ERG-DNA inh	BRCA1 expr up
CCN(C(=O)c1ccccc1F)c1nc(-c2ccc(OC)cc2)cs1	-	.	-	7.9µM
Cc1cc(C(=O)COc2ncnc3sccc23)c(C)n1C1CC1	-	-	.	8.91µM
CSc1ccc(/C=N/NC(=O)c2cccs2)cc1	-	-	-	?
COc1cccc(NC(=O)c2oc3ccccc3c2NC(C)=O)c1	-	-	-	3.55µM
Cc1cccc(OCC(=O)Nc2sc3c(c2C#N)CCC3)c1	-	-	.	10µM
Cc1cccc(NC(=O)c2ccc3nccnc3c2)n1	-	.	-	13µM
COc1ccc(OC)c(/C=C/c2c3ccccc3cc[n+]2C)c1	.	.	.	-
Cn1cccc1C(=O)NC1CCCCCC1	.	.	-	10µM
CN(C)c1cccc(C(=O)N/N=C/c2ccsc2)c1	-	-	-	10µM
CN(CC(=O)O/N=C(\N)c1ccc([N+](=O)[O-])cc1)S(=O)(=O)c1ccccc1	-	-	-	-
CC(=O)c1cccc(NC(=O)c2cc3ccccn3n2)c1	-	-	-	2.5µM
CC(O)CN(CC(C)O)c1ccc2c(c1)Cc1cc([N+](=O)[O-])ccc1-2 (stereo not given)	.	.	-	-
CN(C)c1ncnc2c1ncn2-c1ccccc1	.	.	-	11.2µM
Cc1cc(O)ccc1Nc1cc(-c2cccc(N(C)C)c2)ncn1	.	.	.	5.62µM
O=C(O)c1cc([N+](=O)[O-])c(Sc2nc3ccccc3[nH]2)c([N+](=O)[O-])c1	-	.	-	-
COc1ccc(C(=O)O/N=C(\N)c2ccncc2)cc1OC	-	-	-	-
O=C(COc1ccccc1C(=O)Nc1ccccc1)Nc1cccc(Cl)c1	.	.	.	-
O=C(NCC1CCCO1)Nc1ccc(Cl)cc1 (stereo not given)	-	-	-	10µM
Cn1c(SCn2nnc3ccccc3c2=O)nc2ccccc2c1=O	-	-	.	.
C=C(C)Cn1cnc2c(oc3nc4c(cc32)CCCC4)c1=O	-	-	-	5.6µM
O=C(Cc1ccc2ccccc2c1)NO	.	.	.	-
CC(O)[C@@H](O)[C@H]1CNc2nc(N)[nH]c(=O)c2N1 (stereo not given in full)	.	-	.	.
CCOc1ccc(CNc2ccc3c(c2)nc(C)n3C)cc1	-	-	-	11.2µM
O=C(NCc1cccc(CNC(=O)C(=O)NCC2CCCO2)c1)C(=O)NCC1CCCO1 (stereo not given)	-	-	-	-
O=C(Nc1ccnc(=O)[nH]1)c1sc2ccccc2c1Cl	-	-	-	5.62µM
SMILES	Apoferritin bind	GoLoco inh red	ERG-DNA inh	BRCA1 expr up
Nn1c(Nc2ccccc2)nc2ccccc21	-	-	-	10µM
COc1ccccc1OCCNC(=O)c1ccc2c(c1)OCCO2	.	.	-	?
O=C(NCC1CCCO1)c1cc(-c2ccccc2F)no1 (stereo not given)	-	.	-	12.6µM
CC#C[C@]1(O)CC[C@H]2C3CCC4=CC(=O)CCC4=C3[C@@H](c3ccc(N(C)C)cc3)C[C@@]21C (stereo not given in full)	?	-	.	.
CCC(CC)NC(=O)COC(=O)c1cc(SC)ccc1Cl	-	-	12.6µM	-
Nc1nnc(/C=C/c2cccc([N+](=O)[O-])c2)s1	-	.	-	16µM
O=C(Nc1ccc(F)c(Cl)c1)N1CC=C(c2c[nH]c3ccccc23)CC1	-	.	-	.
CC(N)(COP(=O)(O)O)C(=O)O (stereo not given)	-	-	.	.
O=c1c2ccccc2sc2ccc(NCCCN3CCOCC3)cc12	.	.	-	11.2µM
COc1ccc(CN(Cc2ccccc2)C(=O)c2ccco2)cc1COc1ccc(NC(C)=O)cc1	.	.	.	-
CC(=O)Oc1cc(C)c(OC(C)=O)c2ccccc12	.	-	.	.
CCCC[C@@H]1CCCO[C@@](C(=O)NCc2ccc(S(C)(=O)=O)cc2)(C(F)(F)F)C1	-	.	.	.
CCCc1nc(-c2ccc(-c3ccc(F)cc3)cc2)no1	-	-	-	4µM
Cc1ccc(CNC(=O)Nc2ccccc2)c(C)c1	-	.	-	?
c1ccc(CCc2nc(-c3ccccc3)no2)cc1	-	-	-	13µM
CC(=O)c1cnc(Nc2cccc(Cl)c2Cl)s1	?	-	-	10µM
CC(C)C/C=C1\CCc2c([nH]c3ccccc23)C1=O	-	-	-	8.91µM
Cc1ccc(S(=O)(=O)O[C@H]2CC(C(C)(C)C)CC[C@@H]2c2ccccc2)cc1 (stereo not given in full)	.	-[14.2 µM]	.	.
Cc1n[nH]c(=S)n1/N=C/c1ccc(OCc2ccc(Cl)cc2)cc1	-	-	-	5µM
O=C(N/N=C/c1cc2c3c(c1O)CCCN3CCC2)c1ccccc1O	-	28.2µM	?	-
CCN1CCc2nc(NC(=O)c3ccc4c(c3)OCCO4)sc2C1	-	-	-	4.5µM

Screening data: PubChem, National Center for Advancing Translational Sciences (NCATS)
